# Most compounds without a hit are left out; they make up all but 2.8% or so of the library.
# CtBP-E1A inh – blocks the CtBP interaction with E1A. AlphaScreen GST-E1A/His-CtBP binding, 1536-well; hits give low values. activity change, % (concentration not given with the values). 0.49% of 340,000 active. AID 651724; in the data active = activity change below about -65%; inconclusive = mostly about -30% to -63%; also: % is scaled to controls: 0 for no effect and ±100 for the full control effect
#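 AlphaScreen with 125 nM GST-E1A and 125 nM His-CtBP (5X stocks) in Tris pH 8.0, 300 mM NaCl, BSA, Tween 20, TCEP. Compounds preincubated 2 h at 37 deg C, then glutathione donor/nickel acceptor beads added for 1 h at 37 deg C in dark.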
# ATXN2 expr inh – ATXN2 expression inhibition; HEK-293 ATXN2-luciferase reporter, luminescence, 24 h; Potency, µM (doses to about 57 µM), inactives show at the top dose activity change, negative = inhibition, actives largely listed as inhibitors; 0.72% of 360,000 active; AID 1745845; also: potency is read from the fitted curve at half-maximal effect; % is scaled to controls: 0 for no effect and ±100 for the full control effect; nearly all actives have a fitted effect of over 55% in size
#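 ATXN2-luciferase reporter cells (luciferase flanked by upstream and downstream ATXN2 gene portions) were treated 24 h at 37 °C with compounds at up to 57 uM. SteadyGlo luminescence gave expression; GF-AFC fluorescence gave viability.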
# ATXN viability – viability counter-screen for ATXN expression inhibitors. S2 cells (HEK-293 line with an ATXN2-luciferase reporter) viability, CellTiter-Fluor protease fluorescence, 24 h. Potency, µM (titrated, usually from 56.7 µM), usual class: cytotoxic. 0.49% of 400,000 active. AID 651635; also: potency is read from the fitted curve at half-maximal effect; nearly all actives have a fitted effect of over 40% in size
# TGFb inhibitor – TGF-b pathway inhibition. HepG2 CAGA-GFP TGF-b/SMAD3 reporter, GFP fluorescence, 18 h; TGF-beta stimulated, 500 pg/mL final. Potency, µM (highest dose often 46.1 µM), for inactives: at the highest dose activity, negative = inhibition, usual class: inhibitors. 1.2% of 410,000 active. AID 588855; also: potency is read from the fitted curve at half-maximal effect; % is scaled to controls: 0 for no effect and ±100 for the full control effect; nearly all actives have a fitted effect of over 65% in size
#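 HEPG2 CAGA-GFP reporter cells (1000/well, DMEM with 1% FBS) received compounds, then recombinant TGF-beta at 500 pg/mL final for 18 hours at 37 degrees C. Per-cell GFP summed per well was normalised to unstimulated and stimulated DMSO controls before curve fitting.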
# HepG2 viability – HepG2 cytotoxicity, counter-screen for TGF-b inhibitors | HepG2 CAGA-GFP viability, ATP luminescence, 18 h | Potency, µM (highest dose often 46.1 µM), inactives show at the highest dose activity change, negative = cytotoxicity, usual class: cytotoxic | 0.76% of 410,000 active | AID 588856; also: potency is read from the fitted curve at half-maximal effect
#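 HepG2 CAGA-GFP cells (1000/well, DMEM with 1% FBS) received compound, then TGF-beta at 500 pg/mL final, and were incubated 18 hours at 37 degrees C. Viability was read by CellTiter-Glo luminescence. Media-only wells were set as complete cell-killing and DMSO as no toxicity.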
# Six1-Eya2 inh – inhibitors of human Six1/Eya2 interaction; Q15475+O00167; AlphaScreen GST-Six1/His-Eya2 binding, biochemical; hits give low values; activity change, % (test concentration not listed); 0.56% of 360,000 active; in the data active = activity change below about -65%; inconclusive = mostly about -30% to -63%; also: % is scaled to controls: 0 for no effect and ±100 for the full control effect
# Target sequence (O00167 whole entry, looked up): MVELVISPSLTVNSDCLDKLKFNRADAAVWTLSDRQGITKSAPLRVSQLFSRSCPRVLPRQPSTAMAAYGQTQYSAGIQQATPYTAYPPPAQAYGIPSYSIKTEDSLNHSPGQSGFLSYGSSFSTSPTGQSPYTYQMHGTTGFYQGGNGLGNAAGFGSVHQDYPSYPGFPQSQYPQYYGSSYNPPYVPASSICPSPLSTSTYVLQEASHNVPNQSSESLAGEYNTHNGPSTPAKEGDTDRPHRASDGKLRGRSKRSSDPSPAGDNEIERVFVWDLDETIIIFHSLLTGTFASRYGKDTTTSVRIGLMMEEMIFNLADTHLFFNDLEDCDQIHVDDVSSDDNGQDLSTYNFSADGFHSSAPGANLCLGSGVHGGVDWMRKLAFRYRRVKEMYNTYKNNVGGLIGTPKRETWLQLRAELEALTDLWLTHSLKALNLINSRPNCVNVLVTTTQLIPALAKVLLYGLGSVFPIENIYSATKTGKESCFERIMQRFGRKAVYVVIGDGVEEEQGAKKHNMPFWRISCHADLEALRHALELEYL
# Target sequence (Q15475 whole entry, looked up): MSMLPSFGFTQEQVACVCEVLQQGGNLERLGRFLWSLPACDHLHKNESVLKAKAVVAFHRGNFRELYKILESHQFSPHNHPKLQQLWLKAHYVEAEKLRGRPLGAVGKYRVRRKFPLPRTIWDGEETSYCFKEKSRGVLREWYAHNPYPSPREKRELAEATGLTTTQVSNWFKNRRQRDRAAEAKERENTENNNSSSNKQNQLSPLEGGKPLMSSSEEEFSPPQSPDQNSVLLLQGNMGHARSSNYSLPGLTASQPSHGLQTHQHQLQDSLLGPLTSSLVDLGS
#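 GST-Six1 + His-Eya2 (5X stock: 250/500 nM); Tris pH 8.0, 300 mM NaCl, 0.05% BSA, 0.02% Tween 20; GSH donor/Ni acceptor beads; 1 h 37 °C dark; AlphaScreen readout.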
# * hit, by the source's call; i = inactive; ? = inconclusive; . = no result shown; ! = repeats disagree. Unless noted, calls follow the shape of the dose curve; as a rule, active = well fitted curve in the direction sought with a large enough effect; inconclusive = small, poorly fitted or top-dose-only effect, or another doubt; inactive = no such curve, though single readings can be large; an effect the other way counts as inactive or inconclusive.
SMILES,CtBP-E1A inh,ATXN2 expr inh,ATXN viability,TGFb inhibitor,HepG2 viability,Six1-Eya2 inh
Cc1ccc(OCC(=O)NCC(=O)OCc2cc(=O)n3nc(C(C)C)sc3n2)cc1,.,-3%,i,-16%,-18%,.
CCOC(=O)Cn1c(=O)n(-c2ccccc2OC)c2nc(-c3ccccc3C)nc(C(N)=O)c21,.,-10%,i,0%,-3%,.
CCN1C(=O)/C(=C/c2nc3ccccc3c(=O)n2-c2ccccc2)c2ccccc21,0,?,?,6%,16µM*,15
Cc1cc(C)cc(NS(=O)(=O)c2ccc3c(c2)CCCN3C(=O)C2CCC2)c1,.,?,25µM*,?,-34%,.
COc1ccc(-n2ncc(C(=O)N3CCN(c4ncccn4)CC3)c2C2CCN(C(=O)OC(C)(C)C)CC2)cc1,.,.,.,-23%,-1%,.
CC(C)c1cc(C(=O)OCC(=O)NC2CC2)c(O)c(C(C)C)c1,-3,.,i,1%,-16%,8
C=CCC[C@@H](Cc1ccc(F)cc1)C(=O)OC[C@@H](Cc1c[nH]c2ccccc12)NC(=O)[C@@H](CC=C)CC(=O)N(CCO)Cc1ccccc1,-10,?,?,13µM*,-69%,-12
N#CCSc1nnc(-c2sc3ccccc3c2Cl)o1,-2,-9%,i,0%,-34%,-7
COc1cc(=O)n2c(c1C(=O)N(C)Cc1nonc1C)CCN(Cc1c(F)cccc1F)CC2,.,.,i,.,.,.
Cc1ncc2c(c1CNC(=O)/C=C/c1cccs1)CCN(C(=O)c1cc(C(C)C)on1)C2,.,.,i,.,.,.
COC/C=C/C1=CC2=CC(=O)C(C)(OC(=O)c3cnc4ccccc4n3)C(=O)C2=CN1Cc1ccccc1 (configuration not stated),0,?,.,11µM*,-17%,-9
CC(C)=CCc1c2c(c3occ(-c4ccc(O)cc4)c(=O)c3c1O)C=CC(C)(C)O2,?,?,.,7.9µM*,10µM*,-15
C1=Cc2ccccc2/C1=C\c1cc[cH-]c1.[Fe+2].c1cc[cH-]c1,.,.,.,?,1%,.
CN[C@@H]1[C@@H](O)[C@@H](O[C@@H]2[C@@H](O)[C@H](OC3OC(CN)=CCC3N)[C@@H](N)C[C@H]2N)OC[C@]1(C)O (some centres not stated),.,.,i,.,.,.
CCC1Oc2ccc(C)cc2N(CC(=O)NC2CCCCC2)C1=O (configuration not stated),1,4%,i,-1%,12%,3
COc1cc(/C=N/NC(=O)c2sc(N)c(C#N)c2C)cc(Br)c1O,-77*,0%,i,-12%,-1%,-67*
Oc1c(CN2CCOCC2)cc(CN2CCOCC2)c(O)c1O,-2,5%,i,4%,-9%,-15
COc1ccc(NC(=O)Nc2nc(C(N)Cc3ccc(C(F)(F)F)cc3)cs2)cc1 (configuration not stated),-14,?,i,11µM*,10µM*,0
Cc1ccc(-n2c(SCc3ccccc3F)nc3[nH]ncc3c2=O)cc1C,.,?,?,?,-113%,.
Cc1cc(C)cc(N2CCn3c2nc2c3c(=O)n(CCCc3ccccc3)c(=O)n2C)c1,.,.,.,4%,-8%,.
COc1cccc(/C=N/Nc2ccccc2C(=O)O)c1O,-10,9%,i,-4%,-32%,-5
Cc1ccc(CNC(=O)Cn2c(SCC(=O)Nc3ccc(F)cc3)nc3ccccc32)cc1,.,?,?,?,7.1µM*,.
CC1CCN(S(=O)(=O)c2ccc3c(c2)c(=O)c(C(=O)NCc2ccc(Cl)cc2)cn3C)CC1,.,-5%,i,6%,3%,.
Cc1cn(C)c(CC(=O)Nc2cccc(Cl)c2C)c1C(=O)O,.,7%,i,3%,5%,.
CCOCCc1nn2c(=O)cc(COC(=O)CNC(=O)c3cccc(C)c3)nc2s1,.,-4%,i,-30%,-36%,.
SMILES,CtBP-E1A inh,ATXN2 expr inh,ATXN viability,TGFb inhibitor,HepG2 viability,Six1-Eya2 inh
CCOC(=O)c1ccc(NC(=O)c2ccc(C)c(S(=O)(=O)N3CCOCC3)c2)cc1,2,25µM*,28µM*,-6%,-45%,-15
CN(C)CCCNC(=O)C[C@H]1C[C@H](C(=O)N2CCCCC2)[C@@]2(CCc3ccccc3)c3[nH]c4cc(-c5ccco5)ccc4c3CCN2C1=O,-17,?,28µM*,?,14µM*,-18
O=C(Nc1cccc(C(F)(F)F)c1)C1Cc2c(-c3ccccc3)ccnc2O1 (configuration not stated),1,?,i,?,-28%,1
COc1cccc(-c2nc(CS(=O)(=O)CC(=O)N3CCN(c4ccccc4)CC3)c(C)o2)c1,.,.,.,11µM*,-12%,.
O=[N+]([O-])c1ccc(O/N=[N+](\[O-])N2CCN(c3ncccn3)CC2)c([N+](=O)[O-])c1,.,.,.,10µM*,-91%,.
CCc1ccc(CN(Cc2cn[nH]c2-c2ccc(OC)cc2)C(=O)Nc2ccc(Br)cc2)cc1,.,.,.,7.9µM*,-40%,.
Cc1cc(C)c(Cn2c(C(O)c3ccccc3)nc3ccccc32)c(C)c1 (configuration not stated),.,?,?,16µM*,-39%,.
O=C(C[n+]1csc2ccccc21)c1cccc([N+](=O)[O-])c1,.,.,.,-28%,-5%,.
CCC(O)(CC)C(=O)N/N=C/c1cc(Br)cc(Br)c1O,?,?,i,?,-6%,?
CCCCS(=O)(=O)c1oc(-c2ccc(F)cc2)nc1S(=O)(=O)c1ccc(C)cc1,.,.,.,4.5µM*,3.5µM*,.
Cc1cccc(-c2[nH]ncc2-c2ccc3ncccc3n2)n1,.,6%,.,.,.,.
Cc1cc(Cl)ccc1C(O)c1ncc(-c2cccc3ccccc23)[nH]1 (configuration not stated),-14,-20%,i,13µM*,-37%,-18
CCOC(=O)/C(C#N)=N/Nc1ccc(S(=O)(=O)N2CCc3ccccc32)cc1,-4,-14%,i,11µM*,-30%,-6
Cc1cccc(-n2c(=O)c3ccccc3n(Cc3ccccc3)c2=O)c1,.,-12%,i,-6%,-16%,.
O=C(C[N+]1(CC(O)c2ccccc2)CCCCC1)c1ccccc1 (configuration not stated),.,.,.,17%,23%,.
CCN(CC)CCNc1ccc(CO)c2oc3cc(Cl)ccc3c(=O)c12,-12,.,?,-12%,-43%,?
CN(C)c1ccc(Sc2ccc3nc(N)nc(N)c3c2)cc1,-9,.,?,?,0.32µM*,?
Cc1cccc(C(=O)Nc2ccc(C(=O)/C=C/c3ccncc3)cc2)c1,1,1%,i,11µM*,-52%,6
O=C(CCl)Nc1cccc(-c2cnc3ccccc3n2)c1,5,?,.,7.1µM*,11µM*,7
COc1cc2c(C(=O)N3CCN(c4ccc(C)cc4)C(C)C3)cn(CC(C)C)c(=O)c2cc1OC (configuration not stated),.,?,?,?,-18%,.
CCN(CC)CCNC(=O)c1ccc2c(c1)sc1nc(-c3ccc(F)cc3)cn12,.,.,.,11µM*,16µM*,.
Cc1ccc(C(=O)N(CCCN)[C@@H](c2nc3cc(Cl)ccc3c(=O)n2Cc2ccccc2)C(C)C)cc1,.,-48%,.,.,.,.

# Source: PubChem BioAssay (National Center for Advancing Translational Sciences (NCATS))
